Source: PubChem BioAssay AID686979 (National Center for Advancing Translational Sciences (NCATS), 2013)
Screen size: about 420,000 compounds; about 50,000 (12%) were called active. A call without a number means that no potency is given here. Inconclusive results (about 26%) are left out. The sample holds actives, similar compounds and a random draw of the others, so the mix is not that of the screen. Calls come from the whole dose curve; as a rule, active = well fitted inhibition curve with a large enough effect; inconclusive = small, poorly fitted or top-dose-only effect; inactive = flat fitted curve, though single readings scatter.

Assay: qHTS for Inhibitors of human tyrosyl-DNA phosphodiesterase 1 (TDP1): qHTS in cells in presence of CPT; note: nearly all actives have a fitted effect of over 55% in size
Conditions: chicken DT40 Tdp1-/-;hTDP1 cells + 20 nM CPT, ATP luminescence, 48 h; series mostly up to 46.2 µM
How it was run: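 Chicken DT40 Tdp1-/- cells complemented with human TDP1, 400 cells/well, exposed to compounds plus 20 nM camptothecin for at least 48 h at 37 C; viability read as ATP content by CellTiter-Glo luminescence.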
Potency is the fitted concentration of half-maximal effect.

| SMILES | Potency |
| --- | --- |
| Cc1ccc(C)c(Nc2nnc(-c3ccc(C)c(S(=O)(=O)N4CCCCC4)c3)c3ccccc23)c1 | 4.11 µM (active) |
| O=C(CSc1nc(C2CC2)nc2ccccc12)Nc1cccc(O)c1 | inactive |
| CC(C)(C)c1ccc(NC(=O)COC(=O)CCc2nc3ccccc3c(=O)[nH]2)cc1 | inactive |
| COc1ccc(S(=O)(=O)n2nc(C)c(S(=O)(=O)N3CCOCC3)c2C)cc1 | inactive |
| O=C(CCNC(=O)C1CCN(S(=O)(=O)c2ccccc2)CC1)NC1CC1 | inactive |
| COc1cccc(Nc2ncc3ncc(=O)n(C4CC4)c3n2)c1 | 14.6 µM (active) |
| CCN1CCc2nc(NC(=O)c3cc(F)c(F)cc3Cl)sc2C1 | inactive |
| COc1ccccc1NC(=S)N1CCN(c2ccc(F)cc2)CC1 | inactive |
| COc1ccc(C(=O)CN(C(=O)c2ccc(Cl)cc2)N2C(=O)c3ccccc3C2=O)cc1 | inactive |
| CC(=O)Nc1ccc(OCC(=O)NCc2ccc(C)cc2)cc1 | inactive |
| CS(=O)(=O)N1CCN(C(=O)CSc2ccccc2)CC1 | inactive |
| CC(C)Oc1ccc(C(=O)NCC(=O)Nc2ccc3c(c2)CCC3)cc1 | inactive |
| Cc1nn(C(=O)c2ccoc2C)c(N)c1-c1ccccc1 | inactive |
| O=C(CN1C(=O)c2ccc([N+](=O)[O-])cc2C1=O)Nc1nnc(C2CC2)s1 | inactive |
| C=C(C)CNC(=S)/N=c1\scc(C)n1CC | 18.4 µM (active) |
| CCCC(=O)NC(=S)Nc1ccc(CN2CCOCC2)cc1 | inactive |
| COc1ccc(-n2c(=O)c3sc4ccccc4c3n(CC(=O)Nc3cccc(C)c3)c2=O)cc1 | inactive |
| Cc1cccc(CSc2nnc(NC(=O)CSc3nnc(C)s3)s2)c1 | inactive |
| Cc1n[nH]c(C)c1S(=O)(=O)N1CCCC(C(=O)Nc2ccc(Br)cc2)C1 (stereo unspecified) | inactive |
| COc1ccc(C)cc1N(CC(=O)NC(C)c1ccccc1)S(C)(=O)=O (stereo unspecified) | inactive |
| CC(CC(=O)O)C(=O)c1ccc(Cl)c([N+](=O)[O-])c1 (stereo unspecified) | inactive |
| COCCn1c(SC(C)C(=O)NC2CC2)nnc1-c1cccc(C)c1 (stereo unspecified) | inactive |
| [O-][n+]1ccc(OCc2ccccc2)cc1 | inactive |

| SMILES | Potency |
| --- | --- |
| Cc1ccc(-c2nc3ccc(Br)cn3c2Cc2ccccc2C(F)(F)F)cc1 | 16.4 µM (active) |
| CC1CCCCC1NC(=O)Cn1c(=O)cnc2ccccc21 (stereo unspecified) | inactive |
| COc1ccc(N(C)C(=O)C2CCN(S(=O)(=O)c3cc(Br)cc4c3N(C(C)=O)CC4)CC2)cc1 | inactive |
| CC(Sc1nnc(COc2ccccc2)n1-c1ccccc1)C(=O)O (stereo unspecified) | inactive |
| CCOC(=O)C1CCN(C(=O)CC2C(=O)N(Cc3ccccc3)C(C)c3nc4ccccc4n32)CC1 (stereo unspecified) | inactive |
| O=C1OC(OC(=O)c2ccccc2Br)C(N2CCOCC2)=C1Cl (stereo unspecified) | inactive |
| O=C(NCC(=O)N(c1ccccc1)C(C(=O)NCC1CCCO1)c1ccccc1)c1cccs1 (stereo unspecified) | inactive |
| Cc1cnc(-n2ncc(C(=O)N3CCN(C(C)C)CC3)c2-c2ccco2)nc1-c1ccc(F)cc1 | inactive |
| Cc1nnc(N/N=C/c2ccccn2)[nH]c1=O | 4.61 µM (active) |
| Nc1cc(=O)nc(SCc2ccccc2)n1Cc1ccco1 | inactive |
| Cn1c(=O)n(Cc2c(F)cccc2Cl)c(=O)c2c1nc1n2CCN1c1ccc(F)cc1 | inactive |
| C=C(C)COc1ccc(-c2ncncc2-c2ccc(OC)cc2)c(O)c1 | inactive |
| O=C(NCCCN1CCOCC1)c1ccc(N2CCCC2)c([N+](=O)[O-])c1 | inactive |
| CSc1nc(N(C)NC(=O)c2cccc(C)c2)c2ccccc2n1 | 0.0517 µM (active) |
| COc1ccc(-c2nc3cnccn3c2NC(C)(C)CC(C)(C)C)cc1O | 20.6 µM (active) |
| CC(=O)OCCOCn1cnn2c(=O)c(Br)c(C)nc12 | inactive |
| C=CCN1C(=O)C(O)(CC(=O)c2ccc(Cl)cc2)c2ccccc21 (stereo unspecified) | 18.4 µM (active) |
| CCOc1ccccc1CN1CCN(C2CCC2)CC1CCO (stereo unspecified) | inactive |
| OC(COc1cccc2ccccc12)CN1CCN(c2ccccn2)CC1 (stereo unspecified) | inactive |
| COc1ccc(/C(C)=N\NC(=O)c2ccc(-c3ccccc3)cc2)c(F)c1 | inactive |
| CCOC(=O)c1cc(-c2ccccc2)n(-c2cccc(C(=O)Nc3cc(OC)cc(OC)c3)c2)c1C | inactive |
| COc1cccc2c1OCC(CN1CCN(C3CCCCC3)C(CCO)C1)=C2 (stereo unspecified) | inactive |
| COc1ccc(N2C(=O)C(O)C2c2ccc(C)cc2)cc1 (stereo unspecified) | inactive |

| SMILES | Potency |
| --- | --- |
| CCC(c1nnnn1Cc1ccco1)N(CCc1ccccc1)Cc1cc2ccc(OC)cc2[nH]c1=O (stereo unspecified) | 23.1 µM (active) |
| Oc1ccc(-c2cccc(-c3ccc(O)cc3)c2)cc1 | inactive |
| NC(=O)c1ncn([C@@H]2O[C@H](CNCc3cnc(N4CCOCC4)s3)[C@@H](O)[C@H]2O)n1 | inactive |
| Cc1cc(C)cc(NC(=O)Cn2cnc3c(nnn3Cc3ccc(F)cc3)c2=O)c1 | inactive |
| COc1cccc(C(=O)Nc2ccc3nc4n(c(=O)c3c2)CCCCC4)c1 | 20.6 µM (active) |
| Cc1ccc(S(=O)(=O)N2CCOCC2)cc1C(=O)OC1CCCCC1=O (stereo unspecified) | inactive |
| COc1ccc(-n2c(SCC(=O)Nc3ccc(Cl)c(C)c3)nc3n[nH]c(C)c3c2=N)cc1 | 13 µM (active) |
| CCOC1=C2CN(S(=O)(=O)c3ccc(C)cc3)[C@H](c3cccs3)C[C@H]2[C@H]2C(=O)N(c3ccccc3)C(=O)[C@H]2C1 | inactive |
| CCOC(=O)C1(S(=O)(=O)c2ccc(Cl)cc2)CCN(Cc2ccccc2)CC1 | inactive |
| O=C1NC[C@H](CCCCN2CCN(CCc3ccccc3)C(=O)C2=O)N(CC2CCCCC2)C1=O | inactive |
| Nn1c(SCC(=O)Nc2ccc3c(c2)CCC3)nnc1C1CC1 | inactive |
| CCOC(=O)C1=C(CNC2CCCCC2)NC(=O)NC1c1cc(C)ccc1C (stereo unspecified) | 25.9 µM (active) |
| COc1cc(/C=C/C(=O)Nc2ccc(OC)c(S(=O)(=O)N3CCOCC3)c2)ccc1OCC#N | inactive |
| CC(=O)Nc1ccc(S(=O)(=O)N2CCSCC2)cc1 | inactive |
| O=C(Nc1nnc([C@H]2C[C@H](O)[C@@H](CO)O2)s1)c1cccc(Cl)c1 | inactive |
| C=CCn1c(SCC(=O)CC(=O)OCC)nc2cc(C(=O)N3CCC(C(N)=O)CC3)ccc2c1=O | inactive |
| O=C(Nc1cccc(Cl)c1)c1cc(S(=O)(=O)N2CCCCC2)c[nH]1 | inactive |
| CC(OC(=O)c1cc2ccccc2[nH]1)C(=O)N(C)c1ccccc1 (stereo unspecified) | inactive |
| O=C1C(=O)N(CCN2CCOCC2)C(c2cccc(Cl)c2)/C1=C(/O)c1ccc2c(c1)OCO2 (stereo unspecified) | inactive |
| O=C(Cc1ccccc1)N1N=C(c2ccncc2)CC1(O)C(F)(F)F (stereo unspecified) | inactive |
| CCc1noc(C)c1C(=O)Nc1nc2ccc(OC)cc2s1 | inactive |
| N=c1oc2ccccc2cc1C(=O)N/N=C/c1ccccc1 | inactive |
| CCOC(=O)CSc1nc2sc3c(c2c(=O)[nH]1)CC(C)(C)OC3 | inactive |

| SMILES | Potency |
| --- | --- |
| COc1cc(Cl)c(NC(=O)C(NS(=O)(=O)c2cccs2)C(C)C)c(OC)c1 (stereo unspecified) | inactive |
| CCNC(=O)C1(C)CCCN(C(=O)c2c(C)noc2C)C1 (stereo unspecified) | inactive |
| C/C(=N\NC(=O)c1ccccc1F)c1ccccn1 | 3.26 µM (active) |
| O=C1CC(c2ccccc2)C(c2ccccc2)=NN1 (stereo unspecified) | inactive |
| CCCn1c(NCc2ccc(N(CC)CC)cc2)nc2ccccc21 | 25.9 µM (active) |
| Cc1ccc(C23CC4CC(CC(C(=O)NCC(=O)O)(C4)C2)C3)cc1 | inactive |
| O=S1(=O)CCO[C@H]2Cc3ccccc3[C@H]2N1Cc1ccccc1 | inactive |
| COc1cccc(COC(=O)C2CCN(S(=O)(=O)c3cccs3)CC2)c1OC | inactive |
| CN(C(=O)COC(=O)c1nc(Cl)ccc1Cl)C1CCS(=O)(=O)C1 (stereo unspecified) | inactive |
| COc1ccc(OC)c(C(=O)NC2CCCc3c2cnn3-c2cc(C)cc(C)c2)c1 (stereo unspecified) | 29.1 µM (active) |
| Cc1cccc(C)c1NC(=O)CNC(=O)c1c(C)nn(-c2ccccc2)c1C | inactive |
| COc1ccc(OCCNS(=O)(=O)Cc2ccccc2)cc1 | inactive |
| Cc1ccc(C(=O)Nc2c(C#N)c(C)c(C)n2Cc2ccccc2)cc1 | 25.9 µM (active) |
| CCc1ccc(-c2cc3c(=O)n(CC(=O)NCCCN4CCN(Cc5ccccc5)CC4)nc(C)n3n2)cc1 | 20.6 µM (active) |
| O=C(Nc1cccc2cccnc12)c1cccc(Cl)c1 | inactive |
| Cc1ccc(-n2ncc3c2CCCC3NC(=O)c2cnccn2)cc1C (stereo unspecified) | 20.6 µM (active) |
| COc1ccccc1C(=O)NC(=S)Nc1ccc(N2CCOCC2)cc1 | inactive |
| Cc1c(CCC(=O)O)c(=O)oc2c(C)c(OCc3ccccc3Cl)ccc12 | inactive |
| COc1ccccc1CCC(=O)OCC(=O)N1CCN(S(=O)(=O)c2ccc(C)cc2C)CC1 | 25.9 µM (active) |
| CC1(C)CC(N(Cc2ccccc2)C(=O)Cc2ccccc2)CCO1 (stereo unspecified) | inactive |
| O=C(Nc1cc2c3c(c1)C1CCCC1CN3CC1CCCC21)c1ccc([N+](=O)[O-])cc1 (stereo unspecified) | inactive |
| CC1(C)C2CCC1(CS(=O)(=O)NCCc1c[nH]c3ccccc13)C(=O)C2 (stereo unspecified) | inactive |
| O=C(COC(=O)c1cccc(Cl)c1)NC(=O)NCc1ccccc1 | inactive |

| SMILES | Potency |
| --- | --- |
| COc1cc(OC)c(NC(=O)c2nc(-c3ccncc3)no2)cc1Cl | inactive |
| COc1ccc(CCNc2nc3c(-c4cccc(F)c4)nnn3c3ccccc23)cc1OC | inactive |
| CC1(C(=O)NCc2ccccc2)CSCC(=O)N1CCCn1ccnc1 (stereo unspecified) | inactive |
| Cc1cc(C)cc(NS(=O)(=O)c2ccc(F)cc2)c1 | inactive |
| Fc1ccc(Nc2nnns2)cc1 | inactive |
| CN(C)c1ccc(C(CNS(=O)(=O)c2cc(F)ccc2F)N2CCOCC2)cc1 (stereo unspecified) | inactive |
| CCN1CN(Cc2ccccc2)CNC1=S | inactive |
| O=C(NN1C(=O)C2C(C1=O)C1C=CC2C12CC2)c1ccccc1Cl (stereo unspecified) | inactive |
| CC(C)(C)N1C(=O)c2c(C(=O)OCc3ccccc3)[nH]c(-c3ccccc3)c2C1=O | inactive |
| COc1ccccc1C(=O)Nc1ccc(C)c(S(=O)(=O)N2CCCCC2)c1 | 20.6 µM (active) |
| Cc1nnc(SCC(=O)Nc2ncc3c(n2)CC(C)(C)CC3=O)s1 | inactive |
| CC(C)c1ccc(NC(=O)Cn2nnc(C(=O)NCCc3ccccc3)c2N)cc1 | inactive |
| CC(C)Cc1nnc(NC(=O)CCc2ccccc2)s1 | inactive |
| COc1ccccc1CNC(=O)Cn1nc(C)c2nn(-c3ccc(Cl)cc3)c(C)c2c1=O | 20.6 µM (active) |
| Cc1ccc(Nc2nc(CSc3nnnn3-c3ccccc3)cc(=O)[nH]2)cc1 | 23.1 µM (active) |
| c1ccc(-c2cn3cccnc3n2)cc1 | inactive |
| Cc1cc(NC(=O)CSc2ncc(C(F)(F)F)cc2Cl)no1 | inactive |
| O=C(CCNC(=O)c1ccccc1)NN=Cc1ccc(Br)o1 | inactive |
| O=C(CCc1nc(CN2CCN(S(=O)(=O)c3ccc(Br)cc3)CC2)no1)N1CCCCC1 | inactive |
